{
  "source": "ChEMBL document CHEMBL4513216",
  "about": "“Probing the Open Global Health Chemical Diversity Library for Multistage-Active Starting Points for Next-Generation Antimalarials” (ACS Infect Dis, 2020)",
  "note": "Hit rate of the full screen: of about 69,000 compounds, about 8,600 (12%) showed an effect of 50% or more. The sample holds strong results, similar compounds and a random draw of the others, so the mix is not that of the screen.",
  "data": [
    {"test_system": "Plasmodium berghei", "assay": "Screen against P. berghei liver stage (PbLuc), transformed with Luciferase, at 10uM", "format": "functional, HepG2", "details": "tested at 10 uM", "units": {"INHIBITION": "%"}, "values": [
      {"smiles": "CC1CCCN(CCCNC(=O)c2cn(C)nc2-c2cccnc2)C1", "note": "(configuration not stated)", "INHIBITION": 13.2},
      {"smiles": "Cc1nonc1C(=O)N1CCCC(c2ncncc2-c2ccncc2)C1", "note": "(configuration not stated)", "INHIBITION": 42.1},
      {"smiles": "COCCN1CC(O)CN(C(=O)c2cccc(C(F)(F)F)c2)CC1=O", "note": "(configuration not stated)", "INHIBITION": 13.1},
      {"smiles": "Cc1nc(N2CCN(C(=O)NCc3cscn3)CC2)sc1C", "INHIBITION": 43.9},
      {"smiles": "Cn1cnnc1SCC(=O)NC1CC(=O)N(CCc2cccc(Cl)c2)C1", "note": "(configuration not stated)", "INHIBITION": 6.29},
      {"smiles": "O=C(C1CC=CC1)N1CC[C@@H]2O[C@H](COCC3CCOCC3)CC[C@@H]21", "INHIBITION": 21.6},
      {"smiles": "COCCO[C@H]1CCN(C(=O)c2cc(C)on2)[C@H]1Cc1ccccc1", "INHIBITION": 28.2},
      {"smiles": "CC(=O)NCCNC(=O)CN1CCCC1c1c(C)nn(C)c1C", "note": "(configuration not stated)", "INHIBITION": 60.2},
      {"smiles": "Cc1ccc(OC2(C(=O)NC(C)Cc3ccncc3)CCNCC2)cc1", "note": "(configuration not stated)", "INHIBITION": 26.7},
      {"smiles": "Cc1nn(C)cc1C(=O)NCc1cc(N(C)C)nc2ccccc12", "INHIBITION": -17.8},
      {"smiles": "Cc1cc(C2CCCCN2C(=O)CN2C(=O)OC(C)(C)C2=O)no1", "note": "(configuration not stated)", "INHIBITION": 47.2},
      {"smiles": "CCc1cnc(N2C[C@@H]3C[C@H](C(=O)N(C)C)[C@H](C2)O3)nc1", "INHIBITION": -46.9},
      {"smiles": "CC(C)C(=O)NCc1ccc(N(C)C)cc1", "INHIBITION": -51.5},
      {"smiles": "OC1(CNc2cccc(F)c2)CCNCC1", "INHIBITION": 28.5},
      {"smiles": "CCN(CC)S(=O)(=O)N1CC[C@H](c2ccccc2)[C@@H]2[C@H]1CCCCN2C", "INHIBITION": 73.1},
      {"smiles": "Cc1nc(CN2CCOCC3(CCN(c4ncccn4)CC3)C2)cs1", "INHIBITION": 27.6},
      {"smiles": "C[C@H]1CN2C[C@H](O)CC2CN1Cc1ccc2nccnc2c1", "note": "(some centres not stated)", "INHIBITION": 17.4},
      {"smiles": "Cc1cc(N2CCN(Cc3ccsc3)C(CCO)C2)nc(N)n1", "note": "(configuration not stated)", "INHIBITION": 50.5},
      {"smiles": "CCn1cnnc1C1CCN(C(=O)c2cccc(-n3cccc3)c2)CC1", "INHIBITION": 20},
      {"smiles": "CN(C(=O)Cc1coc(-c2ccccc2)n1)C1(C#N)CCC1", "INHIBITION": 78.3},
      {"smiles": "CC(C)CN1CC(O)CN(S(=O)(=O)c2ccc(F)cc2)CC1=O", "note": "(configuration not stated)", "INHIBITION": 34.3},
      {"smiles": "CC(=O)N1CCC2(CC1)COCCN2CCN(C)C", "INHIBITION": -8.94},
      {"smiles": "O=C([C@H]1COC[C@H]2CN(C3CCCC3)C[C@H]21)N1CCCO1", "INHIBITION": 71.4},
      {"smiles": "Cc1ccc(NC(C)(C)c2nnnn2-c2ccc(Cl)cc2)c(C)c1", "INHIBITION": 81.1},
      {"smiles": "O=C(COc1ccccc1)N1C[C@@H]2COC[C@]2(COc2cccnc2)C1", "INHIBITION": 50.3},
      {"smiles": "O=C(NCCCO)c1nnsc1-c1ccc(Cl)cc1", "INHIBITION": 31.7},
      {"smiles": "CCCN1CCN(C(=O)c2ccc(Cl)cn2)[C@H]2CS(=O)(=O)C[C@H]21", "INHIBITION": 37.6},
      {"smiles": "O=C(c1cc(F)ccc1F)C1CCN(C(=O)c2ccco2)CC1", "INHIBITION": -98.8},
      {"smiles": "O=C(Nc1nc2c(s1)CCC2)c1cccnc1N1CCOCC1", "INHIBITION": 34},
      {"smiles": "COc1cc(N2C[C@H]3CCC[C@@H](CN(C)C)[C@H]3C2)ncn1", "INHIBITION": 32.2},
      {"smiles": "COc1ccc(C2CCCN2C(=O)NCCCn2ccnc2)cc1", "note": "(configuration not stated)", "INHIBITION": 54.45},
      {"smiles": "CCS(=O)(=O)N1CC[C@@H]2[C@H]1CCC(=O)N2CCOC", "INHIBITION": 24.9},
      {"smiles": "COc1cc(N2CCC(c3nccn3CCCN(C)C)CC2)nc(N)n1", "INHIBITION": -10.9},
      {"smiles": "C1CC(c2nnc(CN3CCCC3c3noc(C4CC4)n3)o2)C1", "note": "(configuration not stated)", "INHIBITION": -7.13},
      {"smiles": "CC(NC(=O)NCc1cc[nH]n1)c1ccc2c(c1)CCC(=O)N2", "note": "(configuration not stated)", "INHIBITION": 51.2},
      {"smiles": "c1cnc(-c2nc(CN3CCn4c(nnc4C4CC4)C3)cs2)nc1", "INHIBITION": -0.219},
      {"smiles": "Cc1ccc(-c2nnc(CNCCn3cccn3)o2)cc1", "INHIBITION": 37.9},
      {"smiles": "CO[C@H]1CN(C(=O)c2ccc3oc(C)cc3c2)C[C@@]12CCCO2", "INHIBITION": 63.4},
      {"smiles": "COCC(=O)NC1(c2cccc(C(F)(F)F)c2)CCC1", "INHIBITION": 38.7},
      {"smiles": "CCCN1CCC(Cc2noc(-c3[nH]cnc3C)n2)CC1", "INHIBITION": -1.85},
      {"smiles": "COCc1ccccc1NC(=O)[C@@H]1CCCN1C(=O)c1ccco1", "INHIBITION": 39.2},
      {"smiles": "O=C1NC2(CCN(Cc3ccoc3)CC2)CC1c1ccncc1", "note": "(configuration not stated)", "INHIBITION": 32.4},
      {"smiles": "COc1ccc(CN2CCC3(CC(=O)N(c4cncnc4)C3)C2)cc1", "note": "(configuration not stated)", "INHIBITION": 42.6},
      {"smiles": "CCSc1nnc(CCNC(=O)OC(C)(C)C)o1", "INHIBITION": -17.3},
      {"smiles": "O=C(CCc1ccccc1)NC1CCC2(CCC(=O)N2)CC1", "note": "(configuration not stated)", "INHIBITION": 2.58},
      {"smiles": "Cc1cnc(N2CC[C@@]3(O)CCCC[C@H]3C2)nc1-c1ccnn1C", "INHIBITION": 30.4},
      {"smiles": "Cc1ccccc1OCC(=O)NCC(c1ccc(N(C)C)cc1)N(C)C", "note": "(configuration not stated)", "INHIBITION": 27.5},
      {"smiles": "Cc1ccc(N2CCCN(C(=O)CCCn3ccnc3C)CC2)nn1", "INHIBITION": 7.18},
      {"smiles": "O=C(c1cccnc1)N1CCN(c2ccc(-n3cccc3)nn2)CC1", "INHIBITION": 0.647},
      {"smiles": "O=S(=O)(Nc1cnc(N2CCCC2)nc1)c1ccc(OC(F)(F)F)cc1", "INHIBITION": 40.1},
      {"smiles": "O=C(O)CCc1nc2nccc(C(F)(F)F)n2n1", "INHIBITION": -25.6},
      {"smiles": "O=C(c1csc2nc(-c3ccc(Cl)cc3)cn12)N1CCCC(CO)C1", "note": "(configuration not stated)", "INHIBITION": -16.6}
    ]}
  ]
}
